Assay outcomes as filed in PubChem.
D1 antagonist: Antagonist of Human D 1 Dopamine Receptor: qHTS; activity change, negative = inhibition, % at 10 µM; HEK293 TREx D1 cells, calcium flux, dopamine EC80; active compounds read low; D(1A) dopamine receptor (Homo sapiens), P21728; actives 3.2% (n = 360,000); in the data active means activity change below about -30%
Target sequence (P21728 whole entry, looked up): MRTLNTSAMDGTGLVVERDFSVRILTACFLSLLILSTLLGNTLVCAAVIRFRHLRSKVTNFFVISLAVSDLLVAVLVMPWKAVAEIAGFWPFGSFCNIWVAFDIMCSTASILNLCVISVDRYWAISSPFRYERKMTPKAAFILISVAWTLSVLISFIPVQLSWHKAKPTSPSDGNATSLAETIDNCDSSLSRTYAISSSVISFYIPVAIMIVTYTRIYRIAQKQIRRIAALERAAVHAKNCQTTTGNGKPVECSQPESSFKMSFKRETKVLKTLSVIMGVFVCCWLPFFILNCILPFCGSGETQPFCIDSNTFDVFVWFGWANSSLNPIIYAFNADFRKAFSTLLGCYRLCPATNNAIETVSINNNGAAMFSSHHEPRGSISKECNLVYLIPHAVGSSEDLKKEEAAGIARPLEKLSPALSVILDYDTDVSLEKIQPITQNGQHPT
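Inducible Hek293 Trex D1 cells (tetracycline, overnight, 30 C). Calcium dye 30–90 min RT. Antagonist mode: EC80 dopamine added after 180 s compound read.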
D1 ag: Allosteric Agonists of the Human D1 Dopamine Receptor: qHTS; D(1A) dopamine receptor (Homo sapiens), P21728; HEK293 T-REx D1 cells, calcium flux, agonist mode; activation, % at 2 µM; actives 1% (n = 360,000); in the data active means activation above about 30%
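Agonism was scored from calcium flux recorded over 180 s (1 read/s) after pintool compound addition, following a 10-cycle baseline. Cells were inducible force-coupled HEK293 TREx D1, plated overnight at 30 C and loaded with no-wash calcium dye.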
DRD3 antagonist: qHTS of D3 Dopamine Receptor Antagonist: qHTS. D(3) dopamine receptor (Homo sapiens), P35462. D3R cells, DiscoveRx beta-arrestin luminescence, antagonist mode; active compounds read low. max response, negative = inhibition, %. actives 2.5% (n = 360,000). AID 652054, 2013; in the data active means max response below about -50%; inconclusive means no clear call, values can overlap the other calls
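Cells plated overnight at 1500 cells/well, then exposed to library compounds with dopamine controls for 90 minutes at 37 degrees C. DiscoveRx reagent added for 30–60 minutes at room temperature; luminescence read, quantitative HTS format.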
D1 PAM: Potentiators of Human D1 Dopamine Receptor: qHTS | potentiation, % at 10 µM | D(1A) dopamine receptor (Homo sapiens), P21728 | HEK293 TREx D1 cells, calcium flux, dopamine EC20 potentiation | actives 0.036% (n = 360,000); in the data active means potentiation above about 30%
D3 ag: qHTS of D3 Dopamine Receptor Agonist: qHTS. D(3) dopamine receptor (Homo sapiens), P35462. D3R DiscoveRx beta-arrestin cells, luminescence, 90 min. max activation, %. actives 0.58% (n = 410,000); in the data active means max activation above about 30%
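Agonist-mode cell screen: cells plated at 1500/well and incubated overnight at 37 °C, then exposed to library compounds for 90 min at 37 °C. Detection reagent was added for 30–60 min at room temperature, and luminescence was read.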
Large screens that a line does not name were inactive. Only some compounds are listed: those with a hit (about 6.1% of all), similar ones and a draw of the others.

COc1ccc(CNc2nc3nc(C)cc(C)n3n2)cc1OC	DRD3 antagonist -56.0
CC(NC(=O)[C@@H](C)NC(=O)[C@@H]1Cc2ccccc2CN1C(=O)OC(C)(C)C)c1ccccc1 (some centres undefined)	none
Cc1cccc(Cn2c(C)c(CNC3CCCCCC3)c(C(=O)O)c2C)c1	none (no result: DRD3 antagonist)
O=C(Cc1ccc(-n2cccc2)cc1)NCc1cccs1	D1 antagonist -34.0
Cc1nnc(SCC(=O)c2c(N)n(Cc3ccccc3)c(=O)n(C)c2=O)n1C	none
CCCCCCOC(=O)C(C#N)c1nc2ccccc2nc1N1CCOCC1 (centres undefined)	none
Cc1cc(C)c(NC(=O)c2ccc(CN3CCc4ccccc4C3)cc2)c(C)c1	DRD3 antagonist -53
COc1cccc(OCCCn2cc(/C=C3/C(=N)N4C=C(C)SC4=NC3=O)c3ccccc32)c1	D1 ag 34.4
COc1cc(C(C)=O)ccc1OCCCN1CCC(Cc2ccccc2)CC1	DRD3 antagonist -90
COc1cccc(NC(=O)CN2C(=O)NC3(CCCC3)C2=O)c1	none
Cc1cccc([C@@H]2[C@@H]3C(=O)N(Cc4ccccc4)C(=O)[C@@H]3[C@]3(C)C(=O)N(c4cccc(Cl)c4)C(=O)N23)c1	DRD3 antagonist -60
O=C(Nc1nc2ccccc2n1CCN1CCCC1)c1ccc(Cl)cc1	none
CCn1c(=O)c2cc(C(=O)N3CCN(c4cccc(OC)c4)CC3)sc2c2ccccc21	none (no result: DRD3 antagonist)
O=c1[nH]cnc2scc(C3COc4ccccc4O3)c12 (centres undefined)	D1 ag 47
C=CCn1c(SCc2ccccc2)nc(O)cc1=O	none
CC(C)(C)n1nnnc1C(c1cccs1)N(Cc1cccnc1)Cc1ccccc1Cl (centres undefined)	DRD3 antagonist -58.0
CSc1ccccc1NC(=O)c1cccs1	D1 antagonist -64.7
Cc1ccc(NC(=O)c2ccco2)c(NC(=O)c2ccccc2)c1	none
CCC(C)NCCCOc1ccc(Cl)cc1C(C)(C)C (centres undefined)	DRD3 antagonist -69
COCCn1c(C)cc(C(=O)CSc2nnc(C)s2)c1C	none
CC(CC(=O)Nc1ccc2c(c1)c(=O)n(C)n2-c1ccccc1)c1ccccc1 (centres undefined)	DRD3 antagonist -78 (no result: D1 antagonist, D1 ag, D1 PAM)
O=C(CSc1nc2sccc2c(=O)[nH]1)N1CCN(c2ccccc2)CC1	none
CCCc1cc(-c2n[nH]c(C)c2-c2ccc(C(=O)OCC)o2)c(O)cc1O	D1 ag 65.3, D3 ag 35.4
CC(=O)c1ccc(NC(=O)CN2CCC(C(=O)c3ccc(F)cc3)CC2)cc1	DRD3 antagonist inconclusive
COc1ccc(-n2nc3c(c2NC(=O)C2CC2)CS(=O)C3)cc1 (centres undefined)	none
CCOC(=O)C1CCCN(Cc2ccc(OCc3ccccc3)cc2)C1 (centres undefined)	DRD3 antagonist -61
C=CCN=c1scc(-c2ccc3c(c2)NC(=O)CO3)n1/N=C(\C)c1ccccn1	DRD3 antagonist -53.4
CC(C)(C)c1cc(N)on1	none
Cn1cccc1C(=O)NC1CCCCCC1	none
COc1ccc(F)cc1S(=O)(=O)NCCCn1ccnc1	none
O=C(c1cccs1)N1CC=C(c2ccccc2)CC1	none
COCCCNC(=S)NC1CC2CCCC(C1)N2Cc1ccco1 (centres undefined)	DRD3 antagonist -150
CCOC(=O)c1ccccc1NC(=O)C1CC(=O)N(C2CCCCC2)C1 (centres undefined)	none
CCOc1c(OC(C)=O)ccc(/C=C/c2ccc3cccc(OC(C)=O)c3n2)c1[N+](=O)[O-]	none
COc1ccc2occ(C(C)=O)c2c1	none
CCOC(=O)c1cnn(-c2ccc(NS(=O)(=O)c3ccc(Cl)cc3)cc2)c1C(F)(F)F	D1 antagonist -62
Oc1cccnc1CN1CCCCC1	none (no result: D1 antagonist, D1 ag, D1 PAM)
CN1CCN(S(=O)(=O)c2ccc(NC(=O)c3csc4ccccc34)cc2)CC1	D1 antagonist -44.7, DRD3 antagonist inconclusive
CCCS(=O)(=O)c1nc(S(=O)(=O)c2ccc(C)cc2)c(N2CCN(C)CC2)s1	DRD3 antagonist -61
Cc1cc(N2CCN(C)CC2)ccc1NC(=O)c1cccc(S(=O)(=O)N2CCc3ccccc3C2)c1	D1 antagonist -87
Cc1cc(C)c2c(c1)C1C=CCC1C(C(=O)O)N2 (centres undefined)	none (no result: DRD3 antagonist, D3 ag)
Cc1ccc2cc(CN(Cc3ccc(F)cc3)Cc3nnnn3C3CCCC3)c(=O)[nH]c2c1	none
CCOC(=O)/C(=C/C=C1\Sc2cc(OCC)c(OCC)cc2N1CC)C(C)=O	D1 antagonist -30, D1 ag 216
CCS/C(N)=N/N=C/c1cc(C)ccc1O	DRD3 antagonist -52.9
CCN(CC)S(=O)(=O)c1nnc(NC(=O)c2ccc(C(C)C)cc2)s1	none (no result: DRD3 antagonist)
COC(=O)[C@@]12CCCN1[C@H](c1ccc(-c3ccc(F)cc3)cc1)[C@H]1C(=O)N(C)C(=O)[C@H]12	D1 antagonist -44
CCOC(=O)c1ccccc1NC(=O)c1sc2nc3n(c(=O)c2c1C)CCCCC3	none (no result: DRD3 antagonist)
CC(C)CCNC(=O)c1ccc(Cn2c(SCC(N)=O)nc3ccccc3c2=O)cc1	none (no result: DRD3 antagonist)
O=C(COC(=O)c1cccc(S(=O)(=O)N2CCN(c3ccc(F)cc3)CC2)c1)NCC1CCCO1 (centres undefined)	none
O=C(N/N=C/c1cc(Cl)cc([N+](=O)[O-])c1O)c1cccc(S(=O)(=O)N2CCOCC2)c1	DRD3 antagonist -93.0
CC1(c2ccc(OC(F)F)cc2)NC(=O)N(CC(=O)Nc2ccccc2)C1=O (centres undefined)	D1 antagonist -59, D1 ag 59
CNCCC(Oc1ccccc1OC)c1ccccc1 (centres undefined)	none (no result: D1 antagonist, D1 ag, D1 PAM)
CCC(CC)C(=O)N(C)c1c(C)nc2c(OCc3cc(Cl)cc(Cl)c3)cccn12	DRD3 antagonist inconclusive (no result: D1 antagonist, D1 ag, D1 PAM)
Cc1cccc(NC(=O)[C@H](Cc2ccccc2)NC(=O)[C@@H]2Cc3ccccc3CN2)c1	none
O=C(Nc1ccccc1)Nc1ccc(Nc2ccccc2)cc1	none (no result: D1 antagonist, D1 ag, D1 PAM)
CC1CC(C)CN(C(=O)COC(=O)c2ccc3ccccc3n2)C1 (centres undefined)	D1 antagonist -37
O=C(CCS(=O)(=O)c1cccc2nonc12)Nc1ccc(Br)cc1	none
Cc1c(C(=O)Nc2ccncc2)oc2ccccc12	D3 ag 51.6
COCCCNC(=O)Cn1ncc2c(=O)oc3ccccc3c21	D1 antagonist -30
